3 compounds from PubChem BioAssay (NCATS) can be followed below.

Assay [1] in a line: qHTS for Inhibitors of the Functional Ribonucleoprotein Complex (vRNP) of Lassa (LASV) Arenavirus: LASV Primary Screen - GLuc reporter signal (AID 1347082; calls by dose curve; tested in HEK293 reporter line; note: % is set by controls: 0 for no effect and ±100 for the full control effect; nearly all actives have a fitted effect of over 60% in size). (qHTS replaces the single test concentration by a dilution series.)
The nature of assay [2]: qHTS for Inhibitors of the Functional Ribonucleoprotein Complex (vRNP) of Lassa (LASV) Arenavirus: Viability assay - alamar blue signal for LASV Primary Screen (AID 1347083; calls by dose curve; tested in HEK293 reporter line; note: nearly all actives have a fitted effect of over 80% in size; note: potency is the fitted concentration of half-maximal effect).
A short description of assay [3]: qHTS for Inhibitors of the Functional Ribonucleoprotein Complex (vRNP) of Lymphocytic Choriomeningitis Arenaviruses (LCMV): Viability assay - alamar blue signal for LCMV Primary Screen (AID 1347085; calls by dose curve; tested in HEK293 reporter line; note: % is set by controls: 0 for no effect and ±100 for the full control effect; nearly all actives have a fitted effect of over 80% in size).
Assay [4] concerns the target Nucleoprotein (Lymphocytic choriomeningitis virus (strain Armstrong)) (UniProt P09992). Description: qHTS for Inhibitors of the Functional Ribonucleoprotein Complex (vRNP) of Lymphocytic Choriomeningitis Arenaviruses (LCMV): LCMV Primary Screen - GLuc reporter signal (AID 1347086; calls by dose curve; note: % is set by controls: 0 for no effect and ±100 for the full control effect; nearly all actives have a fitted effect of over 70% in size).
Assay [5] is described as follows: Confirmatory qHTS to identify inhibitors of SARS-CoV-2 cell entry (AID 1645844; calls by dose curve; note: potency is the fitted concentration of half-maximal effect; nearly all actives have a fitted effect of over 45% in size). Summed up: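 HEK293-ACE2, overnight seeding; cpd 1 h, 37C/5% CO2; + SARS-CoV-2-S MLV PP (Wuhan-Hu-1, ΔC19); 48 h; Bright-Glo luminescence. Data normalised to S PP and bald PP wells.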
A short description of assay [6]: Cytotoxicity counterscreen for inhibitors of SARS-CoV-2 cell entry (AID 1645845; calls by dose curve; note: % is set by controls: 0 for no effect and ±100 for the full control effect; nearly all actives have a fitted effect of over 50% in size). Summed up:
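Counterscreen run in the same HEK293-ACE2 line as the pseudotyped-particle entry assay, without particles. Viability after 48 h at 37 C was read as ATP luminescence, scaled between cell-containing and cell-free wells.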
(A counterscreen serves to expose hits that act by an unwanted route or on another target.)

Assay [7] in a line: Primary qHTS to identify inhibitors of SARS-CoV-2 cell entry (AID 1645846; calls by dose curve; note: nearly all actives have a fitted effect of over 45% in size). The conditions noted are these: activity change, negative = inhibition: at 57.1 µM (top of the series) unless noted. The procedure, abridged:
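Luminescence readout (Bright-Glo luciferase) 48 h after pseudoparticle addition. HEK293-ACE2 cells, 1500/well; compound pre-incubation 1 h; Normalized to spike PP and bald PP.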

Assay [8] is described as follows: VSVG counterscreen qHTS to identify inhibitors of SARS-CoV-2 cell entry (AID 1645847; calls by dose curve; note: potency is the fitted concentration of half-maximal effect; nearly all actives have a fitted effect of over 65% in size). The procedure, abridged:
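HEK293-ACE2 cells (Expi293F stably expressing human ACE2) were pretreated with compound for 1 h at 37 °C, then infected with MLV-based VSV-G pseudotyped particles for 48 h. Luciferase luminescence was normalized to VSV-G PP and bald PP wells.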

Assay [9] is described as follows: Confirmation and Secondary Assay for Modulators of Hemoglobin Beta Chain Splicing at IVS2 705 locus (AID 930).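 Note: HeLa cells stably expressing the EGFP-705 splicing reporter; % of control where 0% means no effect.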 Summed up: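 Assay measures total GFP intensity per well in HeLa EGFP-705 cells after 2 days with compound; mis-splicing normally truncates EGFP, so fluorescence indicates corrected splicing.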
The nature of assay [10]: qHTS Assay for Lipid Storage Modulators (AID 1519; calls by dose curve; for activity change, negative = inhibition: % is set by controls: 0 for no effect and ±100 for the full control effect). The conditions noted are these: Drosophila S3 cells, BODIPY lipid droplet/cell ratio, laser cytometry, cells loaded with oleic acid; for activity change, negative = inhibition: at 57.5 µM (top of the series). The procedure, abridged: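 Cells seeded at 5,000 per well were treated with compounds over a concentration series and loaded with oleic acid (400 uM, as added). Lipid droplet fluorescence (488 nm excitation, 500-530 nm channel) was read by laser-scanning cytometry and normalized to 20 uM Triacsin C.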

Assay [11] addresses Ubiquitin carboxyl-terminal hydrolase 1 (Homo sapiens) (UniProt O94782). Description: Inhibitors of USP1/UAF1: Pilot qHTS (AID 504865).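 Note: rhodamine fluorescence freed from ubiquitin-rhodamine substrate followed over time; top concentration of the series differs between compounds; % is set by controls: 0 for no effect and ±100 for the full control effect; nearly all actives have a fitted effect of over 35% in size.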 The procedure, abridged: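 USP1/UAF1 complex (1nM) preincubated with compound 15 min at room temperature, then Ub-Rho substrate (150nM final) added. Fluorescence read kinetically at 480/540 nm, 6 reads every 60 seconds. Buffer: 50mM HEPES pH 7.8, 0.5mM EDTA, 0.1 mg/ml BSA, 1mM TCEP, 0.01% Tween-20.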

The target in assay [12] is Cytochrome P450 3A4 (Homo sapiens) (UniProt P08684). Nature of the assay: qHTS Assay for Inhibitors and Substrates of Cytochrome P450 3A4 (AID 884). Note: % is set by controls: 0 for no effect and ±100 for the full control effect; nearly all actives have a fitted effect of over 50% in size. Summed up: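 Luminescent readout of luciferin produced by CYP3A4 (20 nM) dealkylation of Luciferin-PPXE, 25 uM (its KM). NADPH-driven reaction ran 60 min at RT after 10 min compound preincubation; data scaled to 57 uM ketoconazole as 100% inhibition.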
Chain of Cytochrome P450 3A4 (Homo sapiens) (P08684 whole entry, looked up): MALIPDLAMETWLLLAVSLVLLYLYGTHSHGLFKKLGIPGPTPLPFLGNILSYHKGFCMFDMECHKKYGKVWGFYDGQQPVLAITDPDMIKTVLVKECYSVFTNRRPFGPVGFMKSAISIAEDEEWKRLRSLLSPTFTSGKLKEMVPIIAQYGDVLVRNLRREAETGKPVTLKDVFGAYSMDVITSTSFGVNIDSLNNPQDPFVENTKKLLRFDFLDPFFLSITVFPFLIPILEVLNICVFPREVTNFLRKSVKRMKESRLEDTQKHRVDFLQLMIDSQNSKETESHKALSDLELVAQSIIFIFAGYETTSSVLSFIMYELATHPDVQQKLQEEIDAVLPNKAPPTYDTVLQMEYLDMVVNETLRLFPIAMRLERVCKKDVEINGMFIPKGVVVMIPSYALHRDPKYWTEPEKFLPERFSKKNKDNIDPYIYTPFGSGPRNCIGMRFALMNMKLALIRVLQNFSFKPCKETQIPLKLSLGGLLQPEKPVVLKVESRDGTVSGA

Assay [13] has the same target. Description: qHTS Assay for Activators of Cytochrome P450 3A4 (AID 885). Note: potency is the fitted concentration of half-maximal effect; nearly all actives have a fitted effect of over 65% in size. Summed up: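 Luminescent readout of luciferin formed from 25 uM Luciferin-PPXE (KM level) by 20 nM CYP3A4 in 200 mM KPO4, with 60 min NADPH-driven reaction at room temperature after 10 min compound exposure. Ketoconazole (57 uM) defined 100% inhibition.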
Assay [14] deals with Cytochrome P450 2D6 (Homo sapiens) (UniProt P10635). Description: qHTS Assay for Inhibitors and Substrates of Cytochrome P450 2D6 (AID 891). Note: potency is the fitted concentration of half-maximal effect; nearly all actives have a fitted effect of over 60% in size. Summed up:
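Luminescent read-out of luciferin formed by 5 nM human CYP2D6 demethylating 30 uM Luciferin-ME EGE (Km level) over 60 min at room temperature after NADPH regeneration addition. Data normalized to full inhibition by 1.43 uM quinidine.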

Assay [15] can be described thus: qHTS Assay for Identification of Small Molecule Antagonists for Thrombopoietin (TPO) Signaling Pathway (AID 918). Note: potency is the fitted concentration of half-maximal effect; nearly all actives have a fitted effect of over 60% in size. The conditions noted are these: TPO-dependent cell signaling reporter, antagonist mode. Summed up: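 Inhibitors of TPO signaling are sought by stimulating IL-3-starved murine Ba/F3 cells (human TPO receptor, Glycoprotein IIb-driven luciferase) with TPO at its EC50 of 26 pM alongside compound. After 24 hrs at 37 C, reporter luminescence is measured.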

For assay [16], the target named is Muscarinic acetylcholine receptor M1 (Rattus norvegicus) (UniProt P08482). Description: qHTS Assay for Antagonists of Acetylcholine Muscarinic M1 Receptor: Kinetic Measurement of Intracellular Calcium Response (AID 943). Note: potency is the fitted concentration of half-maximal effect; nearly all actives have a fitted effect of over 75% in size. The procedure, abridged: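 Antagonism is measured as inhibition of the carbachol-evoked calcium rise in CHO cells transfected with rat M1. Cells are dye-loaded, exposed to compound for 10 min, then stimulated with 100 nM carbachol (EC80).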
Chain of Muscarinic acetylcholine receptor M1 (Rattus norvegicus) (P08482 whole entry, looked up): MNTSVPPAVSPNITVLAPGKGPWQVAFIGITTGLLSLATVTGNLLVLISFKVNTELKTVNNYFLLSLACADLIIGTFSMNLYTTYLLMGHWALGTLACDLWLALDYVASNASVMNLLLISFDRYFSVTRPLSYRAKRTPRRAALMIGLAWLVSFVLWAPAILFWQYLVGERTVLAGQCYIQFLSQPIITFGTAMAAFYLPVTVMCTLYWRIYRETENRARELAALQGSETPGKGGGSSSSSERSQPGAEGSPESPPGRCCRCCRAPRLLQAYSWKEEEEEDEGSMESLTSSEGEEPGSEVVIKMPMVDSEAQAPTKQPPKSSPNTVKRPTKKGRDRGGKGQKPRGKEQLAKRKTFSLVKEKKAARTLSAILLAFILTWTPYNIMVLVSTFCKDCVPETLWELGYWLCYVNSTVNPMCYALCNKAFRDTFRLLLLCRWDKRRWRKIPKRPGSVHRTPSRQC

Assay [17] has as its target Alpha-galactosidase (Coffea arabica) (UniProt Q42656). Nature of the assay: Counterscreen for Glucocerebrosidase Inhibitors: qHTS Assay for Coffee Bean alpha-Galactosidase at pH 4.5 (AID 957).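 Note: plate controls were enzyme alone for no effect and no enzyme for full effect.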 Summed up: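 Enzyme is added first (2 nM final), then compounds titrated from 0.7 nM to 77 uM, then 80 uM 4-methylumbelliferyl alpha-D-galactopyranoside; after 20 min at room temperature a pH 10 NaOH/glycine stop precedes fluorescence reading at 365/440 nm.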

Assay [18] has the same target. Description: Counterscreen for Glucocerebrosidase Inhibitors: qHTS Assay for Coffee Bean alpha-Galactosidase at pH 5.9 (AID 998).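 Note: plate controls were uninhibited enzyme for no effect and no-enzyme basal signal for full effect.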 The procedure, abridged: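 Enzyme 2 nM + cpd (0.7 nM–77 uM titration) + 4-MU-alpha-Gal 80 uM, pH 5.9 citrate/Tween-20, RT 20 min, NaOH/glycine stop pH 10, fluor 365/440. Normalized to no-enzyme and full-activity controls; Hill-fit AC50.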

The nature of assay [19]: qHTS for differential inhibitors of proliferation of Plasmodium falciparum line 7G8 (AID 1815).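 Note: potency is the fitted concentration of half-maximal effect; parasite growth measured after three days of incubation.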
The nature of assay [20]: qHTS for differential inhibitors of proliferation of Plasmodium falciparum line GB4 (AID 1816).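 Note: potency is the fitted concentration of half-maximal effect; parasite growth measured after 72 h incubation.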 The conditions noted are these: Potency: Plasmodium falciparum GB4 proliferation inhibition.
The nature of assay [21]: qHTS for differential inhibitors of proliferation of Plasmodium falciparum line 3D7 (AID 1876). Note: potency is the fitted concentration of half-maximal effect.
Assay [22] can be described thus: qHTS for differential inhibitors of proliferation of Plasmodium falciparum line D10 (AID 1877).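 Note: potency is the fitted concentration of half-maximal effect; parasites grown with compound for 72 h before DNA staining.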
The nature of assay [23]: qHTS for differential inhibitors of proliferation of Plasmodium falciparum line Dd2 (AID 1882). Note: potency is the fitted concentration of half-maximal effect; nearly all actives have a fitted effect of over 65% in size. The conditions noted are these: Potency: Plasmodium falciparum Dd2 proliferation inhibition. Summed up: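 SYBR Green DNA fluorescence (ex 485, em 535 nm) after overnight lysis quantifies parasite growth; compound exposure lasted 72 h at 37 C on infected red cells at 2.5% hematocrit, 0.3% parasitemia (final). Artemisinin 0.29 uM and vehicle wells define normalization.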

A short description of assay [24]: qHTS for differential inhibitors of proliferation of Plasmodium falciparum line W2 (AID 1883).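 Note: potency is the fitted concentration of half-maximal effect; parasites grown with compound for 72 h before lysis and staining.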 The conditions noted are these: Potency: Plasmodium falciparum W2 proliferation inhibition.
Assay [25] can be described thus: qHTS for differential inhibitors of proliferation of Plasmodium falciparum line HB3 (AID 1886).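 Note: potency is the fitted concentration of half-maximal effect; parasites grown with compound for 72 h before SYBR Green readout.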 The conditions noted are these: Potency: Plasmodium falciparum HB3 proliferation inhibition.
The nature of assay [26]: High Content Imaging Cell-Based qHTS for Inhibitors of the mTORC1 Signaling Pathway in MEF Cells (AID 2667). Note: potency is the fitted concentration of half-maximal effect. Summed up: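 Read-out is the share of phospho-rpS6-positive cells per well, from Hoechst-normalized Alexa-488 Ser235/236 staining imaged on IN Cell. Cells: WT Tsc2-expressing Tsc2-/-, p53-/- MEFs exposed to compound for 24 hrs.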
Assay [27] deals with M-phase phosphoprotein 8 (Homo sapiens) (UniProt Q99549). Description: qHTS Validation Assay for Inhibitors for MPP8 Chromodomain Interactions with Methylated Histone Tails (AID 488949).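 Note: AlphaScreen signal from MPP8 chromodomain bound to biotinylated H3K9me3 peptide; top concentration of the series differs between compounds; % is set by controls: 0 for no effect and ±100 for the full control effect; nearly all actives have a fitted effect of over 55% in size.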 Summed up:
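MPP8 (50 nM) was preincubated with biotinylated H3(1-18)K9me3 peptide (50 nM) in PBS pH 7.4, 0.01% Tween-20 for 30 min at room temperature, then with compounds for 30 min; binding was detected by AlphaScreen.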

Assay [28] concerns the target D(1A) dopamine receptor (Homo sapiens) (UniProt P21728). Nature of the assay: HTS Assay for Allosteric Agonists of the Human D1 Dopamine Receptor: Primary Screen for Potentiators (AID 488982). Note: 0% is about no effect. The procedure, abridged:
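Tetracycline-induced HEK293 Trex D1 cells with forced coupling to calcium, loaded with no-wash calcium dye; kinetic fluorescence read 180 s after compound addition for agonism, then a further 180 s after an EC20 dopamine challenge for potentiation.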

Assay [29] can be described thus: Inducers of the Endoplasmic Reticulum Stress Response (ERSR) in human glioma: Validation (AID 504836). Note: 0% is about no effect. The procedure, abridged:
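Stably transfected U87-MG glioma cells carrying a GRP78-based luciferase sensor; 16 h compound incubation. Luminescence end-point read 10 min after Bright-Glo addition at room temperature.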

Assay [30] addresses Voltage-gated inwardly rectifying potassium channel KCNH2 (Homo sapiens) (UniProt Q12809). Description: qHTS Assay for Small Molecule Inhibitors of the Human hERG Channel Activity (AID 588834).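 Note: potency is the fitted concentration of half-maximal effect; lower thallium flux fluorescence means stronger hERG block; nearly all actives have a fitted effect of over 50% in size.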 The procedure, abridged: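 In hERG-transduced U2OS cells, dye-loaded for 1 hr at room temperature in dark, test compounds incubated 10 min at 37 °C before thallium stimulation. AC50 values derived by Hill modelling of concentration-response.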

[31] abbreviates: measured here: cell count channel max response.
Where [32] appears, read: measured here: lipid channel max response.

Each structure is given as a SMILES string. Records with an inconclusive call do not appear. Active and inactive are the calls of the source. Unless noted, calls come from the whole dose curve; as a rule, active = well fitted curve in the direction sought with a large enough effect; inconclusive = small, poorly fitted or top-dose-only effect, or another doubt; inactive = no such curve, though single readings can be large; an effect the other way counts as inactive or inconclusive.

Chain of Nucleoprotein (Lymphocytic choriomeningitis virus (strain Armstrong)) (P09992 whole entry, looked up): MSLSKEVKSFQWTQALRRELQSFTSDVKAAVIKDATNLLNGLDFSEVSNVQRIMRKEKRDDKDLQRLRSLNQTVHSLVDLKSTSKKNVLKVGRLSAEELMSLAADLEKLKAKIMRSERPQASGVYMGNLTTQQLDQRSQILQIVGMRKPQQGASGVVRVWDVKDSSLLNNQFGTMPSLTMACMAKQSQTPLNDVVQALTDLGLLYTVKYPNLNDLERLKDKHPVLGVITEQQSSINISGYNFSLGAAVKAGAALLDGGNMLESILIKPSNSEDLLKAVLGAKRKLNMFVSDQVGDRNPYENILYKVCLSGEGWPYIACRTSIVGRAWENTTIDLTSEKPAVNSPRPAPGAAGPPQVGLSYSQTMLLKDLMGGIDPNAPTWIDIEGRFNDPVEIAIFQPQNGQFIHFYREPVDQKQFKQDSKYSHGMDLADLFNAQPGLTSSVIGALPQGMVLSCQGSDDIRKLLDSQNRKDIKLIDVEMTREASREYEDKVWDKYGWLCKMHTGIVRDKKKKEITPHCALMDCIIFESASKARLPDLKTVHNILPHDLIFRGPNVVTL
Chain of Alpha-galactosidase (Coffea arabica) (Q42656 whole entry, looked up): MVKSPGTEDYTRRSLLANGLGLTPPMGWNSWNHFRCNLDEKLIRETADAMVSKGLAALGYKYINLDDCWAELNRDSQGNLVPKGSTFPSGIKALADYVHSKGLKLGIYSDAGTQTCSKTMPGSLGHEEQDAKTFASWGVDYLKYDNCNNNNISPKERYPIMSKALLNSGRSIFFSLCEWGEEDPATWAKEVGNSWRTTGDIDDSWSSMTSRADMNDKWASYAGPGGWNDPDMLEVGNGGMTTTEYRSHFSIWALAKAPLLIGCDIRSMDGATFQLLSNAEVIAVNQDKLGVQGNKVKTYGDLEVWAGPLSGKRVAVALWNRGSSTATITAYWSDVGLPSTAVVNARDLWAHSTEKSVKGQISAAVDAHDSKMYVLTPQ
Chain of Ubiquitin carboxyl-terminal hydrolase 1 (Homo sapiens) (O94782 whole entry, looked up): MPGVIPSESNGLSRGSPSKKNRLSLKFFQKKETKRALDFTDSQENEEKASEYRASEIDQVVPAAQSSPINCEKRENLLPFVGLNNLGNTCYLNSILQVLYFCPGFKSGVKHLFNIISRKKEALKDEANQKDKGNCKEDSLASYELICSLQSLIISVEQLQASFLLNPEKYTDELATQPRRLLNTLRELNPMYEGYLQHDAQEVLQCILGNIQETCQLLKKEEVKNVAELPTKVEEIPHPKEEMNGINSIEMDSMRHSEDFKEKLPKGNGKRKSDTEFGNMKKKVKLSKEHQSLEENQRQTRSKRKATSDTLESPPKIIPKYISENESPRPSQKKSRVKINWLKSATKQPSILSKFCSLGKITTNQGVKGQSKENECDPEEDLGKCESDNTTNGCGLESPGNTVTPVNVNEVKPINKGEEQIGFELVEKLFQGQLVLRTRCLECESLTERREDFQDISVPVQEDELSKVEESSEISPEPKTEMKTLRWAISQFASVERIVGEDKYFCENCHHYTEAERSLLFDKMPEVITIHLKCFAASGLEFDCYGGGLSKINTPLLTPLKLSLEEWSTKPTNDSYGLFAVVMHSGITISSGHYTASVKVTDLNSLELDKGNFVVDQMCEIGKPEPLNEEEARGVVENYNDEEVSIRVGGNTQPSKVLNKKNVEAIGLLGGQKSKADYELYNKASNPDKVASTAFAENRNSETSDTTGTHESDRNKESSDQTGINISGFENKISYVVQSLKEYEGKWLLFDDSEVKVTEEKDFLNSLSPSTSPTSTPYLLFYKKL
Chain of D(1A) dopamine receptor (Homo sapiens) (P21728 whole entry, looked up): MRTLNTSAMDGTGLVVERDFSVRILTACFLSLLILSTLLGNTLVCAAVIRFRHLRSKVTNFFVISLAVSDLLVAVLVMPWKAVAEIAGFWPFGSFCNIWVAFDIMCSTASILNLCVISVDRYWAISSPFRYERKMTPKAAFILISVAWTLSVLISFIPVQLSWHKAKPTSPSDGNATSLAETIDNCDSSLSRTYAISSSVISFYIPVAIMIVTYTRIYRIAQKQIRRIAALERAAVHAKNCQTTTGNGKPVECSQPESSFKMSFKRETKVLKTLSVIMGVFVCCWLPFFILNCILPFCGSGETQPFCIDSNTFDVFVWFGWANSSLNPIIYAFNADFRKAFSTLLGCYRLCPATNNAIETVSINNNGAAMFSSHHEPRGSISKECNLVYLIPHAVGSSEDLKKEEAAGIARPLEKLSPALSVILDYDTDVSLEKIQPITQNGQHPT
Chain of Cytochrome P450 2D6 (Homo sapiens) (P10635 whole entry, looked up): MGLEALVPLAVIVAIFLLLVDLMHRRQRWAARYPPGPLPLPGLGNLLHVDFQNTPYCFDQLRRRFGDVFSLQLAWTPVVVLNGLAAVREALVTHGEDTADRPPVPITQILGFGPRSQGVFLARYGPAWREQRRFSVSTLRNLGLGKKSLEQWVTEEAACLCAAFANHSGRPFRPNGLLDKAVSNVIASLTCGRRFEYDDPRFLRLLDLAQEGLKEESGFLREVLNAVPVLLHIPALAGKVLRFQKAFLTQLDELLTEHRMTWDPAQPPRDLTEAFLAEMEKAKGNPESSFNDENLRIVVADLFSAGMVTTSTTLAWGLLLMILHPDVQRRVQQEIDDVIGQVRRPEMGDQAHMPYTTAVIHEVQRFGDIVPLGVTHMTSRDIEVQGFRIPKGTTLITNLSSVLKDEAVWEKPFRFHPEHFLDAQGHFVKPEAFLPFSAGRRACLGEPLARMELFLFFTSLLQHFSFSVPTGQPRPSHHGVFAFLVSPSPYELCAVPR
Chain of M-phase phosphoprotein 8 (Homo sapiens) (Q99549 whole entry, looked up): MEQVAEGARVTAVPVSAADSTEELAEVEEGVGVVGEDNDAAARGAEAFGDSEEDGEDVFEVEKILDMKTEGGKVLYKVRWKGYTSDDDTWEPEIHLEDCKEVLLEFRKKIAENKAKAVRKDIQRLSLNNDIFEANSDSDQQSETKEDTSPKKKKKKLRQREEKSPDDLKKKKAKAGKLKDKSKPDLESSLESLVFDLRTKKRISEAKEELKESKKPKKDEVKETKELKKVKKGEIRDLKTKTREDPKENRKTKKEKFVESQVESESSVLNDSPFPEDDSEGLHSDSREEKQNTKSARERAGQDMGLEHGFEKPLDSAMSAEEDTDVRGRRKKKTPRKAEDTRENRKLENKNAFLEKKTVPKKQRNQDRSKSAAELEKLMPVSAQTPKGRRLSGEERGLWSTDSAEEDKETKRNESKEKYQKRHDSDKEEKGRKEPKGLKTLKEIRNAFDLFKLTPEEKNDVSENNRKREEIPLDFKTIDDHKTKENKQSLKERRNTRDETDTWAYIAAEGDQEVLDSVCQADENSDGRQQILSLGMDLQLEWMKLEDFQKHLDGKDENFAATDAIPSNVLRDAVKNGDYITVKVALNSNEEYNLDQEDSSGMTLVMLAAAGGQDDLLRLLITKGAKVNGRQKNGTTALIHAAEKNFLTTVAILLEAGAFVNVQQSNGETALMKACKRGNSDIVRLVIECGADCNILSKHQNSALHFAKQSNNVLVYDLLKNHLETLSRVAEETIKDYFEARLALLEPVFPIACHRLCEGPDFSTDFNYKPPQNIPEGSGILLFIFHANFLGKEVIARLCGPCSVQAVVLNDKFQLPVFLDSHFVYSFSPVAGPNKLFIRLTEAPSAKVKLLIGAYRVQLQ

With `CO[C@@H]1C(N(C)C(=O)c2ccccc2)C[C@H]2O[C@]1(C)n1c3ccccc3c3c4c(c5c6ccccc6n2c5c31)C(=O)NC4=O` (stereo partly drawn), the Potency entry in assay [1], in assay [3], in assay [4] and in assay [6] was “inactive” each time. In addition, the Potency is 12.2 µM (active) in assay [2], 21.5 µM (active) in assay [5] and 27.1 µM (active) in assay [8]. In addition, the activity change, negative = inhibition in assay [7] is -47%.
As to `O=c1ccc2c(O)c3ccoc3cc2o1`, the compound was called inactive in assay [9]. Further, in assay [10], the activity change, negative = inhibition was 15.3% (inactive). The max response was 7.8% in assay [10] (setting [31]) and 27.4% in assay [10] (setting [32]). Further, the Potency result in [11], in [1], in assay [2], in assay [3] and in assay [4] was “inactive” in each case.
In the case of `OC1(c2ccc(Cl)cc2)CCN(Cc2c[nH]c3ccccc23)CC1`, the Potency entry in assay [12], in [27], in assay [28], in assay [1], in assay [2] and in [3] was “inactive” in each case. For the same compound, in assay [4], the Potency entry was “inactive”. For the same compound, the Potency in assay [13] is 2.51 µM (active); in [14], 0.316 µM (active); in [15] it was 10 µM (active); in assay [16], 11.2 µM (active); in assay [19], 7.08 µM (active); in assay [20] it was 8.91 µM (active). The Potency is 5.01 µM (active) in assay [21]; 10 µM (active) in assay [22]; 11.2 µM (active) in [23]; 3.98 µM (active) in assay [24]; 10 µM (active) in assay [25]; 2.33 µM (active) in [26]. In addition, the Potency in assay [30] was 0.794 µM (active). In addition, the result in [17], in assay [18] and in assay [29] was inactive. Moreover, the activity change, negative = inhibition in assay [10] was 1.03% (inactive). In addition, the max response was -29.2% in assay [10] (setting [31]) and -25.1% in [10] (setting [32]).
